CYP2C9 inh – blockers of cytochrome P450 2C9 activity – biochemical, luminescence, ADME assay, primary screen. inhibition, % at 5 µM. 20% of 96,000 active. CYP2C9 Supersomes, luciferin-H conversion. P11712;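 active = blocking of liver enzyme CYP2C9 beyond about 50% at 5 µM, limit read from the data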
Target sequence (P11712 whole entry, looked up): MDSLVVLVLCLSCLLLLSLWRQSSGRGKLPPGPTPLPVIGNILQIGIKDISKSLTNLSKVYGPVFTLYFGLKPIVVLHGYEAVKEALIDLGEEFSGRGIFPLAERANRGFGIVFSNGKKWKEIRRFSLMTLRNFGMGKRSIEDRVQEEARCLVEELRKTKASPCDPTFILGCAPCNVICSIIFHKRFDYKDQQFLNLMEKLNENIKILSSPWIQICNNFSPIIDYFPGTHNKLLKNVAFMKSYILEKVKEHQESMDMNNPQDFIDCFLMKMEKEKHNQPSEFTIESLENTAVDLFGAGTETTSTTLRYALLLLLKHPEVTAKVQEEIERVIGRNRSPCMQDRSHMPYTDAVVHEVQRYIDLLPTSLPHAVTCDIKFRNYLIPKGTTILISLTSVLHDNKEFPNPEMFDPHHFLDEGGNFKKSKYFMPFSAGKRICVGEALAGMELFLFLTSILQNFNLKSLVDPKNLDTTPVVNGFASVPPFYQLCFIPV
CYP2C19 act – human CYP2C19 activators, primary screen, biochemical, luminescence. recombinant CYP2C19, luciferin-H EGE luminescence; active compounds read high; 0 = fully inhibited enzyme, 1 = untreated enzyme. 96,000 tested, under 10 active. activation factor at 5 µM. AID 1025, 2008;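 active = activation factor of at least 2 at 5 µM in the primary screen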;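 note: 0 = wells with 2.5 mM tranylcypromine and 1 = vehicle-only wells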
Cav3 T inh – Cav3.2 calcium influx blockers – cell-based, Fluo-4 calcium fluorescence, FDSS, MLSMR library, primary screen; B-score at 10 µM; AID 449739, 2010; Voltage-dependent T-type calcium channel subunit alpha-1H (Homo sapiens), O95180; 4% of 100,000 active; Cav3.2-expressing cells; active compounds read low;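 active = single-dose well whose peak fluorescence ratio is a statistical outlier from its plate by either plate-standardised score or position-corrected B-score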
CYP2C19 inhib – blockers of cytochrome P450 2C19 activity – biochemical, luminescence, ADME assay, primary screen; P33261; CYP2C19 Supersomes, luciferin-H EGE luminescence, 30 min; inhibition, % at 5 µM; 21% of 96,000 active;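 active = CYP2C19 inhibition above a set limit at 5 µM in the primary screen, cut at about 50% in these data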;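 note: plate controls were negative control wells for no effect and 2.5 mM tranylcypromine positive control for full effect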
CYP2C9 act – human CYP2C9 activators, primary screen, biochemical, luminescence; AID 1024, 2008; Cytochrome P450 2C9 (Homo sapiens), P11712; recombinant CYP2C9, luciferin-H conversion; active compounds read high; factor 1 = untreated enzyme, 0 = blocked; 1.4% of 96,000 active; activation factor at 5 µM;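 active = activation factor of 2 or more for CYP2C9 at a 5 µM dose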;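 note: 0 = sulfaphenazole-blocked wells and 1 = vehicle-only wells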
Active calls of the source: *; / = not tested or not shown. Compounds with a hit are over-represented: about 27% of the library has one in this group of screens.

SMILES | CYP2C9 inh | CYP2C19 act | Cav3 T inh | CYP2C19 inhib | CYP2C9 act
Nc1nnc(CCOc2ccccc2Cl)s1 | 2 | 0.8 | 0.61 | 18 | 1
COCCN(C(=O)Cc1cccs1)C(C(=O)NCc1ccc(OC)cc1)c1ccc(OC)cc1 (stereo unspecified) | 65* | 0.6 | 0.35 | 38 | 0.3
COc1ccc(-n2nc3cc(C)c(NC(=O)C(C)C)cc3n2)cc1 | 2 | 0.9 | 0.046 | 6 | 1
O=C(NCc1ccco1)C(c1ccccc1)N(C(=O)Cc1cccs1)c1ccccc1 (stereo unspecified) | / | / | 0.0094 | / | /
CCc1ccccc1NC(=O)c1nnn(CC(=O)Nc2ccccc2C)c1N | -30 | 0.9 | -0.043 | 13 | 1.3
Cc1noc(C)c1COC(=O)c1cc(=O)[nH]c2ccccc12 | 80* | 0.4 | 0.23 | 60* | 0.2
CCOC(=O)CCP(=O)(O)C(O)c1ccccc1 (stereo unspecified) | -4 | 1.1 | / | -15 | 1
CCCCCCNc1nc(NCc2ccco2)nc(OCC)n1 | 79* | 0.3 | -7.2* | 71* | 0.2
Cn1c(=O)c2nc(-c3ccccc3)oc2c2ccccc21 | -47 | 0.9 | -1.9 | 5 | 1.5
COc1ccccc1-n1cnnc1SCC(=O)c1ccc[nH]1 | 41 | 0.4 | 0.1 | 59* | 0.6
O=C(N/C=C/c1ccc(Cl)cc1)NCc1ccc(Cl)cc1 | 21 | 0.6 | / | 42 | 0.8
CCS(=O)(=O)N1Cc2ccccc2CC1C(=O)Nc1ccc(C)cc1 (stereo unspecified) | 61* | 0.1 | -0.22 | 86* | 0.4
COCCOC(=O)c1[nH]c2c(c1C)C(=O)CC(c1ccc(N(C)C)cc1)C2 (stereo unspecified) | 93* | 0.1 | -0.23 | 88* | 0.1
CC(=O)NC(C)C(=O)OCc1ccc(Cl)cc1Cl (stereo unspecified) | -168 | 0.4 | 1.1 | 59* | 2.7*
CCOC(=O)C1CCCN(C(=O)CC(c2ccccc2)c2ccccc2)C1 (stereo unspecified) | / | / | -2.5 | / | /
CCOC(=O)c1cnc(SC2CCc3ccccc3C2=O)nc1N (stereo unspecified) | -29 | 0.2 | 0.043 | 81* | 1.3
CCOCCCNC(=O)CCSc1ccc(C)cc1 | / | / | 1.8 | / | /
Cc1sc(NC(=O)CSc2nnc(COc3ccc(Cl)cc3)n2C)c(C#N)c1C | 22 | 1 | 0.022 | -1 | 0.8
COc1ccc(OC)c(C2NC(=O)NC(C)=C2C(=O)Nc2ccc(C)cc2)c1 (stereo unspecified) | 20 | 0.7 | -0.29 | 32 | 0.8
CCCCCn1c(SCC#N)nc2cc(C(=O)NCC3CCCO3)ccc2c1=O (stereo unspecified) | 39 | 0.6 | -0.89 | 37 | 0.6
Cc1ccc(-n2nnnc2SCn2nnc3ccccc3c2=O)cc1 | -42 | 0.8 | 0.73 | 18 | 1.4
NC(=O)c1ccccc1N/C=C/C(=O)c1ccccc1 | 45 | 0.3 | 0.98 | 74* | 0.6
COc1ccccc1NC(=O)N1CCc2[nH]c3ccc(Cl)cc3c2C1 | -60 | 0.7 | -5.1* | 30 | 1.6
CCOC(=O)c1c(NC(=O)CSc2nnc(Cc3ccccc3)o2)sc(C)c1C | / | / | -4.5* | / | /
Cc1ccc(N2CCN(C(=O)c3ccccc3F)CC2)c(C)c1 | 89* | 0 | -2.4 | 100* | 0.1
SMILES | CYP2C9 inh | CYP2C19 act | Cav3 T inh | CYP2C19 inhib | CYP2C9 act
CCc1nc2ccccc2c(C(=O)OC2CCOC2=O)c1C (stereo unspecified) | -5 | 0.5 | / | 52* | 1.1
Cc1nn(-c2cc(N3CCCC3)ccc2[N+](=O)[O-])c(=O)c2ccccc12 | 8 | 0.8 | 0.61 | 24 | 0.9
Cc1ccc(-n2c(C)cc(/C=N/NC(=O)c3ccc(CN4CCOCC4)cc3)c2C)cc1 | 30 | 1 | -0.83 | -1 | 0.7
O=C(CCCO)CCCCCCCCC[C@H]1N[C@H](CO)[C@@H](O)[C@@H]1O | / | / | 0.69 | / | /
COc1ccc(/C=C/C(=O)Nc2cc(C(F)(F)F)ccc2Cl)cc1 | -103 | 0.9 | -1.4 | 9 | 2*
Cc1cccc(C)c1OCc1nnc(SCC(=O)Nc2ccccc2F)o1 | 59* | 0.9 | -1.6 | 13 | 0.4
CCOC(=O)c1c(C)nc2ccccc2c1C | 5 | 0.6 | -0.099 | 37 | 0.9
COc1ccc(C)cc1N(CC(=O)NC1CCCC1)C(=O)CCC(=O)Nc1cc(C)on1 | 40 | 0.7 | 0.046 | 29 | 0.6
CCN(CC(N)=O)S(=O)(=O)c1ccc(Br)cc1 | -10 | 0.8 | 0.48 | 17 | 1.1
CC1C(=O)CCCCCCCCCC2C1(N1CCOCC1)CS2(=O)=O (stereo unspecified) | / | / | -0.0012 | / | /
Cc1noc2ncnc(Sc3ccccc3Cl)c12 | 68* | 0 | -0.14 | 100* | 0.3
Cc1cnc(NC(=O)CSc2nc3ccccc3s2)s1 | 1 | 0.8 | -4.6* | 24 | 1
CCCCN1C(=O)C(O)(CC(=O)c2ccco2)c2cc(Br)ccc21 (stereo unspecified) | 39 | 0.3 | -0.26 | 67* | 0.6
COc1ccc(-c2nc(S(=O)(=O)c3ccc(C)cc3)c(N3CCCC3)o2)cc1 | -1 | 0.9 | -0.089 | 14 | 1
COc1cccc(C2=NOC(C(=O)NCc3cccs3)C2)c1 (stereo unspecified) | 68* | 0.5 | 0.031 | 54* | 0.3
CC1(C)NC(=O)N(CC(O)COc2ccccc2-c2ccccc2)C1=O (stereo unspecified) | 87* | 0 | -0.089 | 99* | 0.1
O=C(Nc1ccccc1Cc1ccccc1)C1CC(=O)N(c2ccc3c(c2)OCCO3)C1 (stereo unspecified) | 76* | 0.4 | -1.1 | 64* | 0.2
COc1ccccc1C(=O)NCCc1nc2ccccc2n1C | -13 | 0 | 1.5 | 97* | 1.1
Cc1ccc(O)c(-c2cc(-c3cccc(F)c3)n[nH]2)c1 | 69* | 0.7 | -0.31 | 33 | 0.3
Cn1cnc2cc(OC(=O)c3ccccc3)ccc21 | 11 | 0.8 | -2.6 | 16 | 0.9
CCC(C)NC(=O)CSc1nc2ccccc2c(=O)n1CCCC(=O)NCC1CCCO1 (stereo unspecified) | 43 | 0.9 | 1.9 | 8 | 0.6
COc1cc(CN2CCC(C(=O)N3CCCC(C)C3)CC2)cc(Br)c1O (stereo unspecified) | -11 | 1.1 | / | -8 | 1.1
Cc1ccc2c(c1)c1c3n2CCN(C(=O)CN2CCN(C)CC2)C3CCC1 (stereo unspecified) | 14 | 0.8 | 0.9 | 15 | 0.9
CCCCNC(=O)c1cc(-c2ccc(F)cc2)on1 | / | / | -0.78 | / | /
COc1ccc(CNC(=O)Nc2cccc(C)c2)cc1 | 4 | 0.7 | 0.18 | 35 | 1
CCOc1ccc(S(=O)(=O)N(CC(=O)N/N=C/c2ccc(-c3ccc([N+](=O)[O-])cc3)o2)c2ccccc2)cc1 | 62* | 0.8 | -1.3 | 20 | 0.4

Screens deposited in PubChem BioAssay by several laboratories.
